# From PubChem BioAssay (NCATS)
# Values joined by “and” are separate entries in the source; they are usually repeats but may differ in a detail not shown here. Equal values may be shown once. Records with an inconclusive call do not appear. Entries that show only a call come without a potency. Active and inactive are the calls of the source. Calls come from the whole dose curve; as a rule, active = well fitted inhibition curve with a large enough effect; inconclusive = small, poorly fitted or top-dose-only effect; inactive = flat fitted curve, though single readings scatter.
# System: Zika virus NS2B-NS3 protease
# Test: Primary screen GU AMC qHTS for Zika virus inhibitors (AID 1347154); note: nearly all actives have a fitted effect of over 70% in size
# Details: Zika NS2B-NS3 unlinked protease, AMC fluorogenic substrate; series mostly up to 54.1 µM
# Method in brief: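 Unlinked Zika NS2B hydrophilic domain–NS3 protease complex at 25 nM in 10 mM Tris-HCl pH 8.0, 0.01% Tween 20, with an AMC peptide substrate. Fluorescence change (340/450 nm) over 15 min at room temperature, normalized to controls, fitted to 4-parameter Hill.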
# Potency is the fitted concentration of half-maximal effect.
Structure (SMILES),Potency,"activity change, negative = inhibition"
CC(=O)NC(=O)c1ccccc1O,inactive,
O=[N+]([O-])c1ccc(/C=N\O)o1,inactive,
CCC(Cc1c(I)cc(I)c(N)c1I)C(=O)O (centres undefined),inactive,
CCCCCCCCCCCCSCCOCCO,inactive,
CN1CCN(CCC(=O)N2c3ccccc3Sc3ccc(C(F)(F)F)cc32)CC1,inactive,
CC1(COc2ccc(CC3SC(=O)NC3=O)cc2)CCCCC1 (centres undefined),,6.2% [at 6.83 µM] (inactive)
CC(=O)Oc1ccc(C)cc1,inactive,
CN=C(N)NCCC[C@H](N)C(=O)O,inactive,
CCOC(=O)c1ccc(N)cc1,inactive,
C[C@@]12C(=O)OC(=O)[C@]1(C)C1CCC2O1,inactive,
CCN(CC)CCOc1ccccc1C(=O)CCc1ccccc1,inactive,
CN1CCC(OC(c2ccccc2)c2ccccc2)CC1,inactive,
COc1ccc(C(=O)c2ccccc2)c(O)c1,inactive,
CC(=O)OCC1=C(C(=O)O)N2C(=O)[C@@H](NC(=O)CSc3ccncc3)[C@H]2SC1,inactive,
O[C@@H](c1cc(C(F)(F)F)nc2c(C(F)(F)F)cccc12)[C@H]1CCCCN1,inactive,
CCCc1ncc(C[n+]2ccccc2C)c(N)n1,inactive,
CCCCOC(=O)CC(CC(=O)OCCCC)(OC(C)=O)C(=O)OCCCC,inactive,
CCc1oc2ccccc2c1C(=O)c1cc(Br)c(O)c(Br)c1,10.6 µM (active),
O=C(Oc1cccc2cccnc12)c1ccccc1,inactive,
CCCCCCCCCCCCCC[N+](C)(C)Cc1ccccc1,inactive,
CCN(CC)CCOc1ccc2c(c1)C(=O)c1cc(OCCN(CC)CC)ccc1-2,inactive,
CC(C)(C)NC[C@H](O)COc1nsnc1N1CCOCC1,inactive,
C[C@H]1O[C@@H](O[C@H]2CC[C@@]3(C)[C@H](CC[C@@H]4[C@@H]3C[C@@H](O)[C@]3(C)[C@@H](C5=CC(=O)OC5)CC[C@]43O)C2)C[C@H](O)[C@@H]1O[C@H]1C[C@H](O)[C@H](O[C@H]2C[C@H](O)[C@H](O[C@@H]3O[C@H](CO)[C@@H](O)[C@H](O)[C@H]3O)[C@@H](C)O2)[C@@H](C)O1,inactive,
C=C1c2cccc(O)c2C(O)=C2C(=O)[C@]3(O)C(O)=C(C(N)=O)C(=O)[C@@H](N(C)C)[C@@H]3[C@@H](O)[C@H]12,3.98 µM (active) and 2.99 µM (active),
